The values that follow come from PubChem BioAssay (Tox21).

Structures are written as SMILES. A number with no mark means an inactive call. Records with an inconclusive call do not appear. Active and inactive are the calls of the source. Unless noted, calls come from the whole dose curve; as a rule, active = well fitted curve in the direction sought with a large enough effect in the repeat runs; inconclusive = weak or mixed curves; inactive = no such curve, though single readings can be large; an effect the other way counts as inactive or inconclusive.

A short description of test [1]: qHTS assay for small molecules that induce genotoxicity in human embryonic kidney cells expressing luciferase-tagged ATAD5 (AID 651632). Note: % is set by controls: 0 for no effect and ±100 for the full control effect; nearly all actives have a fitted effect of over 15% in size. The method, boiled down:
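DMSO vehicle served as the control. HEK293T reporter cells, 16 hr at 37C, then 30 min Amplite at room temperature; ATAD5 induction is measured as luciferase activity.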

Test [2] can be described thus: qHTS assay for small molecule agonists of the p53 signaling pathway - cell viability (AID 651633; calls by dose curve; note: nearly all actives have a fitted effect of over 30% in size; note: potency is the fitted concentration of half-maximal effect). The method, boiled down: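 p53RE-bla cells were treated with compound for 16 hours at 37 C. Cytotoxicity was then measured as CellTiter-Glo luminescence after 30 min at room temperature.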
Background: Quantitative high-throughput screening tests each substance at several concentrations.

The nature of test [3]: qHTS assay for small molecules that induce genotoxicity in human embryonic kidney cells expressing luciferase-tagged ATAD5 - cell viability (AID 651634; calls by dose curve; note: nearly all actives have a fitted effect of over 25% in size; note: potency is the fitted concentration of half-maximal effect). The method, boiled down: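 Here HEK293T cells with the ATAD5 luciferase reporter are incubated with test compounds for 15.5 hr, and cytotoxicity is then gauged by measuring protease activity in live cells using fluorescence.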

Test [4] is described as follows: qHTS assay for small molecule disruptors of the mitochondrial membrane potential - cell viability (AID 720634; calls by dose curve; note: nearly all actives have a fitted effect of over 20% in size; note: potency is the fitted concentration of half-maximal effect). In outline: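 Viability of HepG2 cells is scored from ATP content by luminescence; cells are exposed to compound for 1 hr at 37 C and 5% CO2, then dosed with m-MPI dye before the CellTiter-Glo reagent.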
Test [5] is described as follows: qHTS assay to test for compound auto fluorescence at 590 nm (red) in HepG2 cells (AID 720674). Note: % is set by controls: 0 for no effect and ±100 for the full control effect. The method, boiled down: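 Seeding: 2,000 HepG2 cells/well, MEM/10% FBS, overnight 37 C. Dosing: compound vs DMSO. Incubation: 1 hr, 37 C, 5% CO2. Read: fluorescence 540 ex/590 em, Rose Bengal sodium as red reference.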
Test [6] in a line: qHTS assay to test for compound auto fluorescence at 535 nm (green) in HepG2 cells (AID 720675). Note: % is set by controls: 0 for no effect and ±100 for the full control effect.
Test [7] is described as follows: qHTS assay to test for compound auto fluorescence at 460 nm (blue) in HEK293 cells (AID 720678). Note: potency is the fitted concentration of half-maximal effect. The method, boiled down: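 Cells were seeded and left to adhere for 4-5 hr at 37C. Compounds were then pin-transferred. After an overnight incubation at 37C under 5% CO2, intrinsic fluorescence at 405/460 nm was measured and referenced to triamterene.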
The nature of test [8]: qHTS assay to test for compound auto fluorescence at 590 nm (red) in HEK293 cells (AID 720679). Note: % is set by controls: 0 for no effect and ±100 for the full control effect. The method, boiled down:
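Each well held 2,000 HEK293 cells in medium containing 10% dialyzed FBS. Following 4-5 hr attachment at 37C, 23 nL test compound or DMSO was added; plates sat overnight, and red fluorescence (540/590nm) was recorded.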

Test [9] can be described thus: qHTS assay to test for compound auto fluorescence at 535 nm (green) in HEK293 cells (AID 720680). Note: % is set by controls: 0 for no effect and ±100 for the full control effect.
A short description of test [10]: qHTS assay to test for compound auto fluorescence at 460 nm (blue) in HEK293 cell free culture (AID 720681). Note: potency is the fitted concentration of half-maximal effect. In outline:
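Compounds were added to cell-free DMEM with 10% FBS and fluorescence read directly. The blue channel used 405 nm excitation and 460 nm emission, with triamterene as the reference fluorophore.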

The nature of test [11]: qHTS assay to test for compound auto fluorescence at 590 nm (red) in HepG2 cell free culture (AID 720684). Note: % is set by controls: 0 for no effect and ±100 for the full control effect. In outline: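 Rose Bengal sodium served as the reference for red signal. Test compounds were dispensed into serum-containing MEM (10% FBS) without cells, and plates were read at 540/590 nm.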
Test [12] is described as follows: qHTS assay to test for compound auto fluorescence at 460 nm (blue) in HepG2 cell free culture (AID 720685). Note: potency is the fitted concentration of half-maximal effect. The method, boiled down: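 Cell-free plates of MEM plus 10% FBS received 23 nL compound or DMSO vehicle; blue-channel (405/460 nm) intensity scored against triamterene as reference fluorophore.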
Test [13] can be described thus: qHTS assay to test for compound auto fluorescence at 535 nm (green) in HepG2 cell free culture (AID 720686). Note: % is set by controls: 0 for no effect and ±100 for the full control effect.
The nature of test [14]: qHTS assay to test for compound auto fluorescence at 460 nm (blue) in HepG2 cells (AID 720687). Note: potency is the fitted concentration of half-maximal effect. The method, boiled down:
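HepG2 cells in MEM with 10% FBS, attached overnight at 37 C, were exposed to compound or DMSO for 1 hr at 37 C, 5% CO2. Blue fluorescence was read at 405/460 nm, with triamterene as reference fluorophore.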

Test [15] has as its target Glucocorticoid receptor (Homo sapiens) (UniProt P04150). Put plainly: qHTS assay to identify small molecule agonists of the glucocorticoid receptor (GR) signaling pathway (AID 720691; active = well fitted activation curve with a large enough effect in the signal ratio in the repeat runs, not every such curve was filed as active; the % refers to the signal ratio; note: % is set by controls: 0 for no effect and ±100 for the full control effect). The method, boiled down: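 Compounds in DMSO, alongside positive controls, were added to GR-bla HeLa reporter cells and incubated 18 h at 37 C; GRE-driven beta-lactamase was detected by fluorescence after 2 h with FRET substrate at room temperature.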

A short description of test [16]: qHTS assay to test for compound auto fluorescence at 535 nm (green) in HEK293 cell free culture (AID 720682). Note: % is set by controls: 0 for no effect and ±100 for the full control effect. In outline:
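DMEM + 10% FBS, cell-free; cpd or DMSO pinned in; Ex485/Em535 read; output as fluorescein-equivalent signal.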

Test [17] in a line: qHTS assay to test for compound auto fluorescence at 590 nm (red) in HEK293 cell free culture (AID 720683). Note: % is set by controls: 0 for no effect and ±100 for the full control effect. The method, boiled down: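 Cell-free wells of DMEM with 10% FBS received compound, and intrinsic fluorescence was read at excitation/emission 540/590 nm. Values expressed as equivalence to Rose Bengal sodium.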
The target of test [18] is Glucocorticoid receptor (Homo sapiens) (UniProt P04150). Put plainly: qHTS assay to identify small molecule antagonists of the glucocorticoid receptor (GR) signaling pathway (AID 720692; active = well fitted inhibition curve with a large enough effect in the signal ratio in the repeat runs, not every such curve was filed as active; the % refers to the signal ratio; note: potency is the fitted concentration of half-maximal effect). In outline:
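In a 1536-well cell format, compounds were added 4 h after seeding GR-bla HeLa cells, together with dexamethasone at 5 nM final; reporter activity was measured by FRET-substrate fluorescence following 18 h at 37 C.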

Test [19] is described as follows: qHTS assay for small molecule disruptors of the mitochondrial membrane potential (AID 720635). Note: potency is the fitted concentration of half-maximal effect. The method, boiled down: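 HepG2 cells exposed to compound 1 hr at 37C, then Mito-MPS dye 30 min. Ratio read of aggregate (540/590 nm) versus monomer (490/535 nm) fluorescence.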
Tags give direction and shape of the fitted curve or compound fluorescence and quenching.

Sequence of Glucocorticoid receptor (Homo sapiens) (P04150 whole entry, looked up): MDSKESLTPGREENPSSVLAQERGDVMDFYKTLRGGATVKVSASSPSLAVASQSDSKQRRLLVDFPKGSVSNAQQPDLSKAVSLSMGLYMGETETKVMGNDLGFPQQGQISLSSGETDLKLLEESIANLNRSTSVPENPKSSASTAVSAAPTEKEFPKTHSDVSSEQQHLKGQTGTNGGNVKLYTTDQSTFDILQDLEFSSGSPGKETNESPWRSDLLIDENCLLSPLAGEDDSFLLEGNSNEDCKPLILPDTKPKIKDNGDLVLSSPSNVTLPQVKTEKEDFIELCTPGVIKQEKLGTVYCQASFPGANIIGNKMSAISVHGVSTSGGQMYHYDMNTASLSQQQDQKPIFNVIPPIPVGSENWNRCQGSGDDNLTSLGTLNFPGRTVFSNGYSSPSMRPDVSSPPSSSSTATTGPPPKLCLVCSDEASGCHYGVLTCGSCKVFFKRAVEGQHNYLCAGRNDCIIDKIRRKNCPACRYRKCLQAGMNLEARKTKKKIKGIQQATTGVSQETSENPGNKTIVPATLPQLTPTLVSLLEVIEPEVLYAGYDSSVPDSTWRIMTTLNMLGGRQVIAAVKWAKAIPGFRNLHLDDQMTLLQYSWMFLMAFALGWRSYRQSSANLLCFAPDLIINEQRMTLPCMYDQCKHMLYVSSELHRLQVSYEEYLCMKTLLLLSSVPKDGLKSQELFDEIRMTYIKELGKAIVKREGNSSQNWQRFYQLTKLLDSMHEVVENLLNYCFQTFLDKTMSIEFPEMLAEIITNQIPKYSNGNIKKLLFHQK

As for `CC(C)c1nc(CN(C)C(=O)N[C@H](C(=O)N[C@@H](Cc2ccccc2)C[C@H](O)[C@H](Cc2ccccc2)NC(=O)OCc2cncs2)C(C)C)cs1`, the Potency entry in test [1], in [2], in test [3], in test [4], in test [7] and in [10] was “inactive” each time. The Potency result in test [12], in [14] and in test [15] was “inactive” throughout. For the same molecule, the call in test [5], in test [6], in test [8], in test [9], in [11] and in [13] was inactive.

Take `CCCCC(CC)CN` (stereo not given): the Potency entry in [1], in [2], in test [3], in [7], in [10] and in test [12] was “inactive” each time. Moreover, the Potency entry in test [14] and in [15] was “inactive” in each case. The molecule was called inactive in test [5], in [6], in test [9], in test [16], in [17] and in test [11]. For the same molecule, the result in [13] was inactive.

For the molecule `Cc1cccc(O)c1N`, the Potency result in [1], in test [2], in test [4], in [7], in [10] and in [12] was “inactive” in each case. For the same molecule, the Potency result in test [14], in [15] and in test [18] was “inactive” throughout. For the same molecule, the molecule was classed as inactive in test [5], in test [6], in test [8], in [9], in test [17] and in [11]. The outcome in test [13] was inactive.

For `C[C@@H](CN(C)C)CN1c2ccccc2Sc2ccccc21`, the Potency result in [1], in test [2], in test [4] and in [15] was “inactive” each time. Also, the fluorescence, relative to Rose Bengal in [5] is 0.322% [at 18.6 µM]. The fluorescence, % of triamterene in test [7] was -0.151% [at 18.6 µM]. In addition, the fluorescence, % of fluorescein in test [9] was -0.0143% [at 18.6 µM]. In addition, the fluorescence, % of fluorescent control in test [10] was 0.0136% [at 18.6 µM]; in test [17], 0.012% [at 18.6 µM]; in test [12] it was 0.0401% [at 18.6 µM]; in test [14] it was -0.0799% [at 18.6 µM]. Further, the activity change in test [16] was -0.0963% [at 18.6 µM]. In addition, the fluorescence, % of Rose Bengal in [11] was -0.209% [at 18.6 µM]. The fluorescence, % of fluorescein control in test [13] was -0.0052% [at 18.6 µM].

For the molecule `CCCC(C(=O)OCCN(CC)CC)(c1ccccc1)c1ccccc1`, the Potency entry in test [1], in test [2], in [4], in test [7], in [10] and in test [12] was “inactive” each time. Moreover, the Potency result in [14] and in [15] was “inactive” each time. Besides, the molecule was called inactive in test [5], in test [8], in test [9], in test [16], in test [17] and in test [11].

As to `COc1ccccc1NC(=O)c1cc2ccccc2cc1O`, the Potency entry in test [1], in [3] and in test [15] was “inactive” in each case. Moreover, the Potency in test [2] is 54.5 µM (active); in [4], 7.7 µM (active); in test [7] it was 39.8 µM [fluorescent] (active); in test [10], 44.7 µM (active); in [12] it was 39.8 µM [fluorescent] (active); in test [14], 39.8 µM [fluorescent] (active). Also, the Potency in test [18] is 38.9 µM (active). Further, the result in [5], in test [9], in [16], in test [17], in test [11] and in test [13] was inactive.

For the molecule `Oc1cc2c(cc1O)[C@H]1c3ccc(O)c(O)c3OC[C@@]1(O)C2`, the Potency entry in test [1], in test [2], in test [4], in test [7], in test [10] and in test [12] was “inactive” throughout. For the same molecule, the Potency entry in test [14] and in test [15] was “inactive” throughout. Also, in test [3], the Potency was 69.4 µM (active). Besides, the molecule was classed as inactive in [5], in test [6], in test [9], in test [16], in [17] and in test [11]. For the same molecule, in [13], the molecule was called inactive.

Take `Oc1cccc(Nc2ccccc2)c1`: the Potency entry in [1], in [2], in test [4], in [7], in test [10] and in test [12] was “inactive” throughout. Also, the Potency result in test [14] and in test [15] was “inactive” in each case. Besides, the Potency in [19] is 25.4 µM (active). The outcome in test [5], in test [9], in test [17], in [11] and in test [13] was inactive.
